{
  "source": "ChEMBL document CHEMBL1157539",
  "about": "“Thousands of chemical starting points for antimalarial lead identification” (Nature, 2010)",
  "note": "Over roughly 13,000 compounds, “IFI” has its median near 4; the highest 2% begin near 17. Shown is part of a subset that was picked to be rich in the highest values.",
  "data": [
    {"test": "GSK_TCMDC: Inhibition Frequency Index (IFI). The number of non-kinase HTS assays where a compound showed > 50 % inhibition, expressed as a percentage of the number of such assays in which the compound was tested", "assay_type": "functional", "units": {"IFI": "%"}, "values": [
      {"compound": "CC(C)(C)OC(=O)Nc1cccc(-c2csc(NC(=N)N)n2)c1", "IFI": 4.08},
      {"compound": "CC(CNC(=O)[C@H]1CNCCN1C(=O)CCCc1ccccc1)c1ccccc1", "note": "(stereo not given in full)", "IFI": 2.84},
      {"compound": "COc1cccc2c1CCN(CCN1CCC(NC(=O)c3ccc(-c4cccc(Cl)c4Cl)cc3)CC1)C2", "IFI": 7.63},
      {"compound": "O=C(Oc1ccc(C2CNCCc3c2cc(OC(=O)c2ccc(O)cc2)c(OC(=O)c2ccc(O)cc2)c3Cl)cc1)c1ccc(O)cc1", "note": "(stereo not given)", "IFI": 5.07},
      {"compound": "COc1ccc(C=NN=c2cc(C)[nH]c3ccc(C)cc23)c2ccccc12", "IFI": 7.09},
      {"compound": "C=CCNS(=O)(=O)c1ccc(NC(=O)C(C)Oc2ccc([N+](=O)[O-])cc2)cc1", "note": "(stereo not given)", "IFI": 14.8},
      {"compound": "CCN(CC)c1ccc(C(c2ccc(N(CC)CC)cc2)c2ccc([N+](=O)[O-])cc2)cc1", "IFI": 4.35},
      {"compound": "CCC(C)c1ccc(NC(=O)C(C)c2ccc([N+](=O)[O-])cc2)cc1", "note": "(stereo not given)", "IFI": 23.7},
      {"compound": "CCCCNS(=O)(=O)c1ccc(NC(=O)c2cc([N+](=O)[O-])ccc2Cl)cc1", "IFI": 5.17},
      {"compound": "CCCNS(=O)(=O)c1ccc(NC(=O)C(C)Oc2ccc([N+](=O)[O-])cc2)cc1", "note": "(stereo not given)", "IFI": 17.5},
      {"compound": "CCC(C)c1ccc(NC(=O)Nc2ccnc3ccccc23)cc1", "note": "(stereo not given)", "IFI": 10.2},
      {"compound": "CS(=O)(=O)c1ccc2[nH]c(-c3cc(-c4cccc(F)c4)cnc3N)nc2c1", "IFI": 6.45},
      {"compound": "CC(=O)Nc1cccc(Nc2nccc(Nc3ccc(Oc4ccccc4)cc3)n2)c1", "IFI": 4.96},
      {"compound": "COc1ccc(-c2ccc(NC(=O)c3cccc(Cl)c3)cc2)cc1CN1CCN(C)CC1", "IFI": 7.84},
      {"compound": "CCOC(=O)c1ccc(NC(=O)N(Cc2ccc(-c3ccc(CN4CCNCC4)cc3)cc2)C2CCN(Cc3ccccc3)CC2)cc1", "IFI": 7.64},
      {"compound": "Cc1cc(N[C@@H](Cc2ccccc2)C(=O)NCCOc2ccccc2)nc(NCCc2cccs2)n1", "IFI": 11.6},
      {"compound": "Cc1cc(N)c2cc(NC(=O)c3ccc4ccccc4c3)ccc2n1", "IFI": 6.08},
      {"compound": "Cc1nc(-c2ccc(-c3ccc(NC(=O)c4coc5ccc(N6CC(C)N(C)C(C)C6)cc45)cc3)c(C)c2)no1", "note": "(stereo not given)", "IFI": 4.08},
      {"compound": "O=C(Nc1ccc(Cl)cc1)N[C@H]1CCN(Cc2ccc(OCCCN3CCCCC3)cc2)C1", "IFI": 7.14},
      {"compound": "CCN(CC)CCCC(C)Nc1ccnc2ccc(OC)cc12", "note": "(stereo not given)", "IFI": 0.73},
      {"compound": "COc1ccccc1CNc1ccnc(N2CC(Oc3ccc(F)cc3)C2)n1", "IFI": 4},
      {"compound": "CCCCCNC(=N)c1ccc(OCCCCCOc2ccc(C(=N)NCCCCC)cc2)cc1", "IFI": 5},
      {"compound": "CCCCNC(=N)c1ccc(OCCCCCOc2ccc(C(=N)NCCCC)cc2)cc1", "IFI": 2.26},
      {"compound": "CCCCOc1ccc(C(=O)C(CCC(CNC(C)(C)C)C(=O)c2ccc(OCCCC)cc2)CNC(C)(C)C)cc1", "note": "(stereo not given)", "IFI": 25.4},
      {"compound": "O=C(Nc1ccccc1)Nc1cccc(-c2cccc(-c3nc4cc(F)ccc4[nH]3)c2)c1", "IFI": 3},
      {"compound": "Cc1ccc2[nH]c(-c3cc(-c4ccc(CO)cc4)cnc3N)nc2c1", "IFI": 5.51},
      {"compound": "c1ccc2oc(-c3cc4ccncc4cc3OC3CCNCC3)cc2c1", "IFI": 8.77},
      {"compound": "CCc1cn(CCOC)c2ccc(C(=O)N[C@@H](Cc3ccccc3)[C@H](O)CNC(C)(C)CCCC(C)C)cc12", "IFI": 5.07},
      {"compound": "O=C(N[C@@H](Cc1ccccc1)[C@H](O)CNCCC(F)(F)F)c1cccc(OCC2CC2)c1", "IFI": 6.1},
      {"compound": "CC(C)CCCC(C)(C)NC[C@@H](O)[C@H](Cc1ccccc1)NC(=O)c1cccc(CCC2CC2)c1", "IFI": 22.4},
      {"compound": "O=C(N[C@@H](Cc1ccccc1)[C@H](O)CNCCC(F)(F)F)c1cccc(CCC2CC2)c1", "IFI": 6.1},
      {"compound": "CC(C)CCCC(C)(C)NC[C@@H](O)[C@H](Cc1ccccc1)NC(=O)c1cccc(OCC2CC2)c1", "IFI": 18.6},
      {"compound": "CCc1cn(CCc2ccccc2)c2ccc(C(=O)N[C@@H](Cc3ccccc3)[C@H](O)CNC(C)(C)CCCC(C)C)cc12", "IFI": 8.7},
      {"compound": "O=C(N[C@H]1CCN(CCc2ccc(O[C@H]3CCNC3)c(F)c2)C1)c1ccc(Cl)c(Cl)c1", "IFI": 6},
      {"compound": "O=c1sn(-c2csc3ccccc23)c2ccccc12", "IFI": 18.5},
      {"compound": "O=C(/C=C/c1ccc(Cl)c(Cl)c1)NCCCCCN1CCCN(C(=O)Nc2cccc(C(F)(F)F)c2)CC1", "IFI": 8.61},
      {"compound": "c1ccc(Oc2ccc(Nc3ccnc(Nc4ccc(CN5CCOCC5)cc4)n3)cc2)cc1", "IFI": 20.2},
      {"compound": "CN(C)CCCOc1ccc(CCNCc2cccc(Oc3ccc(Cl)cc3)c2)cc1", "IFI": 7.97},
      {"compound": "OCC1CCN(Cc2cccc(-c3ccc(-c4nc5cc(C(F)(F)F)ccc5[nH]4)s3)c2)CC1", "IFI": 2},
      {"compound": "CN1CCC(NCc2cccc(-c3nn(C)c4nc(NC5CCCC5)ncc34)c2)CC1", "IFI": 9.09},
      {"compound": "O=C(Nc1cccc(C(F)(F)F)c1)c1ccc(S(=O)(=O)NCC2CCCN(CC3CCCCC3)C2)cc1", "note": "(stereo not given)", "IFI": 5.1},
      {"compound": "COc1cc2nc(-c3ccc(Br)cc3)cc(N)c2cc1OC", "IFI": 11.1},
      {"compound": "CCCCCCN1CCCN(Cc2ccc(C(=O)Nc3ccc(CC)cc3)cc2)CC1", "IFI": 13.5},
      {"compound": "FC(F)(F)c1ccc2[nH]c(-c3ccc(-c4cccc(CNCc5ccccc5)c4)cc3)nc2c1", "IFI": 12.5},
      {"compound": "COc1cc(NCCCCNc2ccc(Cl)c(Cl)c2)nc2ccccc12", "IFI": 26.5},
      {"compound": "O=c1c(NCCCN(Cc2ccc(F)cc2)c2ccccn2)c(NCc2ccncc2)c1=O", "IFI": 0.7},
      {"compound": "CCOC(=O)C(NC(=O)c1ccc([N+](=O)[O-])o1)C(C)C", "note": "(stereo not given)", "IFI": 1.41},
      {"compound": "Cc1cc(NCCc2ccccc2)nc(NC(=N)Nc2cccc(F)c2)n1", "IFI": 6.77},
      {"compound": "CC(C)(C)c1ccc(NC(=O)c2cccc(CN3CCCN(Cc4cccc(Cl)c4)CC3)c2)cc1", "IFI": 7.86},
      {"compound": "Cc1ccc(NC(=O)c2cccc(C#N)c2)cc1-c1ccc(C(=O)Nc2ccncc2)cc1", "IFI": 24.6},
      {"compound": "COc1cc2nc(N3CCC(CNC(=O)c4ccc(-c5ccc(C#N)cc5C)cc4)CC3)nc(N)c2cc1OC", "IFI": 6.31},
      {"compound": "CN(C)CCNCc1cccc(-c2ccc3c(Nc4cc(O)c(Cl)cc4F)ccnc3c2)c1", "IFI": 3.68},
      {"compound": "COc1ccc(CNCCCCCCNCc2ccc(OC)c3ccccc23)c2ccccc12", "IFI": 8.21},
      {"compound": "O=C(Nc1ccccc1Cc1ccccc1)c1ccccc1C(F)(F)F", "IFI": 0.78},
      {"compound": "O=C(CCc1c[nH]cn1)Nc1ccc(-c2ccc(-c3nc4ccccc4[nH]3)cc2)cc1", "IFI": 3.51}
    ]}
  ]
}
